116 molecules from ChEMBL document CHEMBL4513216, “Probing the Open Global Health Chemical Diversity Library for Multistage-Active Starting Points for Next-Generation Antimalarials” (ACS Infect Dis, 2020) can be followed below.

In all, about 69,000 compounds went through this assay and about 8,600 (12%) showed an effect of 50% or more. Many of the other results were omitted from the sample, so strong results are more common in it than they were.

The subject of the assay is Plasmodium berghei. Briefly: Screen against P. berghei liver stage (PbLuc), transformed with Luciferase, at 10uM. Conditions: tested at 10 uM. It counts as functional, HepG2.
Turning to `O=C(c1cc(Br)ccc1Cl)N1CCN(Cc2ccco2)CC1`, the INHIBITION was found to be 36.9%. Turning to `NC(=O)CCSCc1cc(Br)cc2cccnc12`, the INHIBITION came out at -57.1%. The result for `Cc1ccc(C(=O)N2C[C@@H](N3CCN(C)CC3)[C@H]3OCCC[C@H]32)cn1` reads 10.4%; that for `C[C@@H]1C[C@@H]2CCN(Cc3nccs3)C[C@H]2O1`, 40.8%.

Consider `Cc1nccn1-c1nccnc1C1CCN(Cc2ccc(F)cc2)CC1`, for which the INHIBITION was determined as 71.1%.

Consider `COCc1ccc(C(=O)N2CCN(CC(C)O)CC2)cc1` (stereo unspecified), for which the INHIBITION is -7.81%. For `CCn1nc2ccc(S(=O)(=O)N3CCSCC3)cn2c1=O` the value was 7.92%. The result for `CCC1CCCN(Cc2nc(N)c3ccccc3n2)C1` (stereo unspecified) reads 36.75%. The result for `COCc1ccccc1CNC(=O)CNc1cccc(Cl)c1OC` reads -28.2%; that for `COc1cccc(CN(C)C(=O)c2ccc(NC(C)=O)s2)c1OC`, 61.1%; that for `Cc1cc(NC(=O)CN2CCCC2c2noc(C3CC3)n2)no1` (stereo unspecified), 21.6%.

Regarding `CC(C)C(O)CNC(=O)CCCc1ccccn1` (stereo unspecified), the INHIBITION stood at 15.5%. The result for `COCCN1CCc2ccc(=O)n(Cc3csc(C)n3)c2CC1` reads -15.3%.

For the molecule `NC(=O)C1CN(C(=O)Nc2ccccc2OCC(F)(F)F)CCO1` (stereo unspecified), the INHIBITION is on record as 31.2%. On to `COc1cc(Cl)ccc1CNC(=O)N1CCC(n2cncn2)CC1`, for which the INHIBITION is on record as 0.411%.

For the molecule `O=C(C1SCCc2sccc21)N1CCCCC1` (stereo unspecified), the INHIBITION worked out at 62%. For `CCc1nc2n(n1)CC(NCc1cnc(-c3ccccc3)nc1)CC2` (stereo unspecified) the value was 31.9%; for `O=C(CCCc1ccccc1)Nc1cnc(N2CCOCC2)nc1`, -33.3%; for `CCN1C(=O)[C@]2(CC[C@@H]3CN(C(=O)Nc4ccc(F)cc4)C[C@@H]32)N=C1C`, 22.2%. For `c1csc(-c2nc(CN3CCCCC3Cn3cncn3)cs2)c1` (stereo unspecified) the value was 42%; for `CN(C)CCN1CCN(C)C2(CCN(c3nccs3)CC2)C1=O`, 17.2%.

On to `CCO[C@H]1CN(C(=O)c2ccc3c(c2)OCO3)[C@@H]2COC[C@H]12`, for which the INHIBITION is on record as 57.9%.

Consider `Cc1ccc(C(=O)N2CCN(C)C3(CCC(=O)N(C)CC3)C2)c(F)c1` (stereo unspecified), for which the INHIBITION turned out to be 15.8%.

In the case of `Cc1cc(C)c2[nH]c(C(=O)NCCN3CCNC3=O)c(C)c2c1`, the INHIBITION was -16.3%. For `Cc1cncc(NC(=O)c2ccc(CN3CCC(CO)CC3)cc2)c1` the value was -12.4%; for `CC(NC(=O)CSCC#N)c1ccc(Cl)cc1` (stereo unspecified), 34.7%.

For the molecule `COCCN1CCOCC2(CCCN(Cc3ccc(C)o3)C2)C1` (stereo unspecified), the INHIBITION is reported as 20.2%. The result for `CN1C[C@@H]2CC[C@H]1CN(C(=O)COCc1nc3ccc(F)cc3[nH]1)C2` reads 35.1%; that for `Cc1cnn(CC2CCCN2CC(=O)Nc2cc(C)no2)c1` (stereo unspecified), -0.219%; that for `CSc1ccc(CN2C[C@@H]3CC[C@@](O)(c4ccc(C)cn4)[C@@H]3C2)cc1`, 75.3%. With `Cc1cccc(N2CC3(CCN(S(=O)(=O)C4CC4)C3)C2)n1`, the INHIBITION is 34.6%.

Turning to `Cc1n[nH]c(C)c1CCN(C)C(=O)C(c1cccnc1)N1CCOCC1` (stereo unspecified), the INHIBITION is reported as -12.5%. The result for `CCn1nc(C)c2nnn(CC(=O)Nc3ccccc3)c(=O)c21` reads 49.9%; that for `Cc1cnc(N2CCOC3(CCCN(C)C3)C2)nc1` (stereo unspecified), 52.3%. For `Cc1cc(C)n(-c2ccc3nnc(C)n3n2)n1` the value was -14.9%; for `Cc1ccnc(NC(=O)C2CCN(CCCn3ccnc3C)CC2)c1`, 44.3%; for `COc1cccc2cc(CNC(=O)N3CCOC(C)(C)C3)oc12`, 33.8%.

On to `CCN(CC)C(CNCc1ccc(OC)c(F)c1)c1ccco1` (stereo unspecified), for which the INHIBITION is on record as -75%. `Cc1cc(Cl)ccc1-n1ncc(C(=O)NCC2COC(C)(C)O2)c1N` (stereo unspecified): the INHIBITION is -15.2%.

In the case of `COCCNCc1cc2c(C)cc(C)cc2n2c(=O)n(C)nc12`, the INHIBITION was 48.6%. The result for `Cc1ccc(C(=O)NS(C)(=O)=O)cc1-n1cccc1` reads 5.23%; that for `COC1(CNC(=O)NCc2ccccc2)CCSC1` (stereo unspecified), 18.7%. The result for `CC(C)n1nc(Cn2cccn2)c2c1CN(C1CCOC1)C2` (stereo unspecified) reads -12.1%; that for `O=C(CN1CC(n2cccn2)C1)NCCC1=CCCCC1`, -77.3%. For the molecule `COc1cccc2c(=O)n(C3CCCNC3)cnc12` (stereo unspecified), the INHIBITION is reported as 61%. The result for `CN(CC(=O)N1CC(C)(C)[C@](O)(C2CC2)C1)Cc1ccncc1` reads 41.5%; that for `Cc1cc(NCc2cc3n(n2)CCCN(S(C)(=O)=O)C3)ncn1`, -9.86%. For `COCCn1c2c(ccc1=O)CC(NS(C)(=O)=O)CC2` (stereo unspecified) the value was 58.6%; for `CN(CC(N)=O)Cc1csc(-c2ccc(F)cc2)n1`, -0.991%; for `Cc1ccccc1CC(=O)NS(=O)(=O)c1cccc2cnccc12`, 40.6%.

On to `NC(=O)CS(=O)(=O)Cc1csc(-c2ccccc2)n1`, for which the INHIBITION is listed as 46.6%. For `COCC1COCCC12CCN(C(=O)COc1ccccc1C)CC2` (stereo unspecified) the value was 0.542%; for `NC(=O)c1ccc(NC(=O)c2ccncc2F)cn1`, 9%; for `O=c1[nH]c2cn(-c3cccc(F)c3)c(=O)n2n1Cc1ccccc1Cl`, 20.6%. The result for `Cn1nc(C2CCCN(Cc3ccccc3)C2)c2nccnc21` (stereo unspecified) reads 64.9%. For `CCCNC(=O)CN1CCC(NC(=O)c2cc(CC)ccc2O)CC1`, the INHIBITION was -23.15%. For `Cc1nn(C)c2c(NCc3ccccn3)nc(C(C)C)nc12` the value was 33.7%.

With `Cc1ccc(CN2CCN(Cc3ccc4nonc4c3)CC2=O)cc1`, the INHIBITION came out at 5.78%.

In the case of `c1ccc(-c2nn3c(CN4CCOCC4)nnc3s2)nc1`, the INHIBITION stood at 25.9%.

In the case of `CN(CC1(O)CCN(c2ccnc3ccncc23)CC1)C(=O)CCN`, the INHIBITION is on record as -5.78%. For `CN1CSC[C@H]1C(=O)N1CCC(Cc2ccccc2F)CC1` the value was -40.6%; for `Cc1ccc(OCC(=O)N2C[C@@H]3CN(C)CCO[C@@H]3C2)cc1`, 37.9%. The result for `COCCCNCc1cc(O)c2cc(C)cc(C)c2n1` reads 51.2%. For `O=C(O)c1ccccc1C1CCN(C2CCN(c3ccccc3)CC2)C1` (stereo unspecified) the value was 35.1%; for `CC(C)NC(=O)C1CCc2nnc(CNC(=O)c3cccnc3)n21` (stereo unspecified), -57.8%. In the case of `O=C(O)c1cc(S(=O)(=O)Nc2cc(F)cc(F)c2)cc2c1OCCO2`, the INHIBITION is listed as 40%. The result for `NCCO[C@H]1C[C@@H](O)C12CCN(Cc1c(F)cccc1F)CC2` reads 52.2%; that for `COc1ncccc1NC(=O)N1CCOCC1C` (stereo unspecified), 45.4%; that for `Cn1nccc1C(=O)N1CCC(c2nnsc2S(C)(=O)=O)CC1`, 30.95%. For `CN(C)CCNC(=O)c1ccccc1NC(=O)c1cc(Cl)ccc1Cl` the value was 44.4%; for `Cc1cc2nc(C(C)C)cc(N(C)CC3CCCN3C)n2n1` (stereo unspecified), 33%; for `O=C(c1ccc(F)c(Br)c1)N1CCCN2CCCC2C1` (stereo unspecified), 59.4%. For `CN(C)C(=O)C1CN(Cc2ccccc2)CCN(S(C)(=O)=O)C1` (stereo unspecified) the value was 32.4%.

`O=C(c1cccnc1O)N1CCOC(c2ccc(Cl)cc2)C1` (stereo unspecified): the INHIBITION was found to be 68.6%. The result for `COc1ccc(CN2CCC3(CC2)NC(=O)CC3c2cnn(C)c2)cc1` (stereo unspecified) reads 12.6%; that for `Cc1cncc(C(=O)N2CC[C@@]3(C[C@H](NS(C)(=O)=O)CCO3)C2)c1`, 54.4%; that for `CCSC1=Nc2c(cnn2-c2ccc(Cl)cc2)C2=NCCCN12`, -37.1%. For `CC1CCN(S(=O)(=O)N2CCc3sccc3C2)CC1` the value was 19.7%; for `CC(C)(C)OC(=O)NCCNC(=O)c1ccc2cc[nH]c2c1`, -16%; for `Cn1cnc2c1CCN(CC(O)c1ccc3c(c1)OCCO3)C2` (stereo unspecified), 42.6%. For `O=C(Nc1cccnc1N1CCSCC1)c1ccc2c(c1)CCC2` the value was 38.6%; for `COc1cc(N2CCC(c3nccn3Cc3ccccc3)CC2)ncn1`, 11.7%. On to `COCCN1C2(CCN(Cc3nccs3)C2)c2ccccc2S1(=O)=O` (stereo unspecified), for which the INHIBITION is 14.8%. Turning to `CN(Cc1nnc2n1CCC2)C(=O)Cc1ccc2c(c1)CCC2`, the INHIBITION worked out at 19.2%.

Consider `CS(=O)(=O)CCC(=O)Nc1cc(Cl)c(Cl)cn1`, for which the INHIBITION was 35.2%. As to `CCOc1c(Cl)cc(/C=C/c2ncc(C(=O)O)s2)cc1OC`, the INHIBITION came to 7.27%. For `Cc1cccc(C(Nc2nccc(C)n2)C2CC2)n1` (stereo unspecified) the value was 6.66%; for `CCCc1cc(=O)n(CC(=O)NCCOC)c(-n2nc(C)cc2C)n1`, 28.7%; for `N#Cc1c(F)cccc1Nc1cnn(CC(O)CN2CCOCC2)c1` (stereo unspecified), 44.9%.

Consider `CC[C@@H]1N(Cc2ccncc2)CCC[C@]12CCC(=O)N2C`, for which the INHIBITION is 18.6%. For `Cc1ccc(NC(=O)Nc2c(O)c3ccccc3oc2=O)cc1` the value was 41.6%; for `CN(C)C(=O)c1nc(-c2ccc(S(C)(=O)=O)cc2)c2cnccn12`, 16.8%; for `NC(=O)C1CCN(C(=O)NC2CCN(CC3CCCC3)C2)CC1` (stereo unspecified), 7.83%. `CC(=O)N1N=C(c2cccs2)OC1C(=O)NCc1ccc(C)o1` (stereo unspecified): the INHIBITION is listed as 53%.

As for `O=C1CC(c2ccccc2)c2snc(C(=O)O)c2N1` (stereo unspecified), the INHIBITION stood at 12.6%. Turning to `O=C1COC2(CCN(CC3CCC3)CC2)CN1c1cncnc1`, the INHIBITION is given as 8.67%. For `Cc1cccc(OCC(=O)N(Cc2ccncc2)C2CC2)c1` the value was 31.3%. For `Cc1ccc(S(=O)(=O)c2ncccc2CN2CCN(CCO)CC2)cc1` the value was 68.4%; for `CN(C)c1cc(CNC(=O)Nc2ccc(N3CCCC3)nc2)ccn1`, 69.7%; for `Cc1noc(C)c1CN1Cc2ccnn2CC(C(=O)NCC2CC2)C1` (stereo unspecified), 85.8%. For `Cc1ncsc1CCN(C)C(=O)c1ccc(Cn2cnnn2)cc1` the value was -0.448%. `COCCN(CCOC)C(=O)Nc1cc(C(F)(F)F)c[nH]c1=O`: the INHIBITION was 12.7%. Turning to `Nc1nccc(NCc2cc3n(n2)CCCN(C(=O)C2CCC2)C3)n1`, the INHIBITION is 28.5%.

In the case of `Cn1ccnc1CNc1nccc(-c2ncnn2C)n1`, the INHIBITION came to -29%. For `CCc1ccc(C(=O)N2CCC3(CCC(=O)N(CCN(C)C)C3)CC2)[nH]1` the value was 70.4%; for `Cc1ccc(S(=O)(=O)Nc2ccc(=O)n(C)c2)cc1`, 46.5%; for `COC1CN(C(=O)Nc2ccccc2)CCC(=O)N(C)c2ccccc21` (stereo unspecified), 13.1%. Turning to `COc1ccc2nnc(CCCC(=O)Nc3nc4c(s3)CCC4)n2n1`, the INHIBITION was found to be 38.4%.

On to `CCOC(=O)NCCC(=O)NCc1ccc(Oc2ccc(F)cc2)nc1`, for which the INHIBITION amounted to 61.5%. The result for `CC(C)(C)c1coc([C@@H]2COCCN2Cc2ccccc2)n1` reads 3.25%; that for `Cc1csc(N2CCCN(C3Cc4ccccc4C3)CC2)n1`, 73.9%. The result for `O=C1NCCN1C1CCN(Cc2nc(-c3ccoc3)no2)CC1` reads 17%; that for `Cc1c2ncn(CC(=O)N(C)C)c(=O)c2nn1C`, 0%; that for `CCc1cc(N(C)Cc2nonc2C)nc(N2CCOCC2)n1`, 27.7%.

Regarding `Cc1nccn1Cc1nnc(C2CCCN(c3cnccn3)C2)n1C` (stereo unspecified), the INHIBITION is recorded as 11.5%. For `COCCC(=O)N1CC2(CCN(Cc3ccoc3)C2)C1` the value was 54.6%.
